High-throughput results: PubChem, Sanford-Burnham Center for Chemical Genomics
Hits are enriched below; roughly 3% of the tested compounds scored in any of these assays.
SENP8 block-1 – inhibitors of human SENP8 protease; inhibition, % at 20 µM; 0.64% of 360,000 active; recombinant SENP8, Nedd8 substrate fluorescence; Q96LD8; in the data active means inhibition mostly above about 40%, no sharp cut-off; inactive means mostly below about 27%
SENP7 inh – inhibitors of human SENP7 protease; Q9BQF6; recombinant SENP7, Z-RLRGG-aminoluciferin luminescence, 40 min; inhibition, % at 5 µM; 1.5% of 330,000 active;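 active means inhibition above about 50% at the single test dose, limit read from the data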;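 further: plate controls were DMSO with enzyme for no effect and no enzyme buffer wells for full effect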
Target sequence (Q9BQF6 706-1050 limits assumed): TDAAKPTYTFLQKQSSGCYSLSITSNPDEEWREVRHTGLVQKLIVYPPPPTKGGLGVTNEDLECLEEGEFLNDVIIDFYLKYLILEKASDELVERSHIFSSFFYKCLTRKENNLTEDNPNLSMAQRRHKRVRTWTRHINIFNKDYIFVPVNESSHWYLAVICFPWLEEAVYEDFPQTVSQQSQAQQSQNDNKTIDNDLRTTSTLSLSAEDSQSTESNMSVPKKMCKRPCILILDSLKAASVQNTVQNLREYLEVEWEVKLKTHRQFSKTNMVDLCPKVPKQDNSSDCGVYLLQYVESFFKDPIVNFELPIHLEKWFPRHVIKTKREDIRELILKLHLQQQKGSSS
C8 TRAIL sens – caspase-8 TRAIL sensitization; NB7+C8 cells + TRAIL, ATPlite viability luminescence; inhibition (viability loss, TRAIL sensitization), % at 10 µM; 1% of 360,000 active; AID 624354;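 active means compounds causing at least 50% loss of cell viability in the single-dose screen, relative to plate controls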
SENP8 block-2 – blocks the human protease SENP8; AID 2540; 1.2% of 330,000 active; purified SENP8, Z-RLRGG-aminoluciferin cleavage, luminescence; Q96LD8; inhibition, % at 10 µM; in the data active means inhibition above about 50%
SENP6 block – SENP6 protease inhibition | Recombinant SENP6 catalytic domain, aminoluciferin luminescence | 1.8% of 330,000 active | Q9GZR1 | inhibition, % at 10 µM;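 active means inhibition above about 50% at the single tested dose, limit read from the data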;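 further: plate controls were DMSO wells with enzyme for no effect and DMSO wells lacking enzyme for full effect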
PPC-1+TRAIL kill – PPC-1 cancer cell killing with TRAIL present. PPC-1 cells + TRAIL, ATPLite viability luminescence. cell killing (% activity), % at 4 µM or 5 µM. 0.41% of 220,000 active;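 active means cell killing above 50% in the first pass at 4 µM, then a duplicate retest at 5 µM averaging 50% or more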;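 further: plate controls were cells with TRAIL plus DMSO for no effect and medium-only wells lacking cells for full effect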
SENP8 confirm – human SENP8 inhibition, confirmed | AID 488912 | shares compounds with SENP7 inh | Recombinant SENP8, Z-RLRGG-aminoluciferin luminescence, 60 min | 40% of 6,200 active | inhibition, % at 12.5 µM;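 active means mean inhibition across replicates above about 50%, limit read from the data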
SENP6 conf – confirmation of human SENP6 protease inhibitors. recombinant SENP6, Z-RLRGG-aminoluciferin luminescence. shares compounds with SENP7 inh. inhibition, % at 12.5 µM. 58% of 6,200 active
SENP7 conf – human SENP7 inhibition, confirmed; AID 488917; inhibition, % at 12.5 µM; 69% of 6,200 active; shares compounds with SENP7 inh; recombinant SENP7, Z-RLRGG-aminoluciferin luminescence, 40 min
Casp3 select – inhibits human caspase-3 in SENP selectivity test; shares compounds with SENP7 inh; purified caspase-3, Z-DEVD-aminoluciferin luminescence, 60 min; inhibition, % at 12.5 µM; 60% of 6,200 active;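 active means mean inhibition above about 50%, limit read from the data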;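 further: plate controls were enzyme with DMSO for no effect and wells without caspase-3 for full effect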
Target sequence (P42574 28-227 limits assumed): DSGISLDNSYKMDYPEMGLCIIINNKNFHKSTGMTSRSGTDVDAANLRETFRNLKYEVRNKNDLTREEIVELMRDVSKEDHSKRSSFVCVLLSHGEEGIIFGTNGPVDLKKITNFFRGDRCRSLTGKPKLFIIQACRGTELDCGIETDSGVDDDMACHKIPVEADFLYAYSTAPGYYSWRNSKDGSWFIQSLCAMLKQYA
SENP luc ctr – counter-screen for SENP inhibitors: luminescence interference; shares compounds with SENP7 inh; Pre-incubated SENP8/Z-RLRGG-aminoluciferin, luciferase luminescence interference; inhibition, % at 12.5 µM; 39% of 6,200 active; AID 488919;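 active means mean inhibition above about 50% when retested at one dose, limit read from the data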;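 further: plate controls were DMSO wells with completed reaction for no effect and substrate without enzyme for full effect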
An asterisk follows results filed as active; / = no result shown.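 How the source made its calls, unless noted: active means mean inhibition above about 50% in the one-dose retest (limit read from the data); inactive means the rest.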

SMILES	SENP8 block-1	SENP7 inh	C8 TRAIL sens	SENP8 block-2	SENP6 block	PPC-1+TRAIL kill	SENP8 confirm	SENP6 conf	SENP7 conf	Casp3 select	SENP luc ctr
Cc1sc(NC(=O)c2ccccc2)c(C#N)c1-c1ccccc1	-3	-5	18	25	62*	23	6	-7	29	16	1
CC(C)c1ccc(CN2CCC(n3nccc3NC(=O)C3CCCC3)CC2)cc1	22	/	-3	/	/	/	/	/	/	/	/
COc1ccc(C(=O)Nc2nccs2)cc1	22	33	30	14	52*	/	30	26	63*	64*	46
O=C(COC(=O)c1ccc2ncsc2c1)Nc1ccccc1Br	-4	3	-3	-4	-5	/	/	/	/	/	/
CC1=NN(C(N)=S)C(=O)C1N=Nc1c(Cl)cc([N+](=O)[O-])cc1Cl (stereo unspecified)	47*	82*	15	95*	98*	/	96*	96*	101*	95*	65*
O=C(CN1C(=O)NC(c2ccccc2)(c2ccccc2)C1=O)NCc1cccs1	2	-11	7	-10	-12	/	/	/	/	/	/
O=C(Nc1ccc(S(=O)(=O)Nc2cnc3ccccc3n2)cc1)c1ccc([N+](=O)[O-])cc1Cl	4	10	4	3	-8	/	/	/	/	/	/
O=C(COC(=O)c1cc(Br)ccc1O)NC12CC3CC(CC(C3)C1)C2	5	-4	-9	7	16	/	/	/	/	/	/
O=S1(=O)CCOC[C@H](Cc2ccccc2)N1Cc1cccc(C(F)(F)F)c1	14	-3	8	-7	-17	/	/	/	/	/	/
Cc1cccc(-c2nnc(-c3ccccc3)o2)c1	5	86*	16	74*	88*	16	4	86*	98*	82*	66*
Cc1ccc(-c2nc(=O)[nH]c3ccc(Br)cc23)cc1	-195	-13	4	-6	5	/	/	/	/	/	/
Cc1ccc(NC(=O)c2cc3ccccc3cc2O)cc1	-50	50	39	15	45	/	/	/	/	/	/
O=C(CN1C(=O)c2ccccc2S1(=O)=O)c1ccc(Cl)cc1Cl	-2	8	67*	72*	67*	/	73*	77*	84*	50*	9
NC(=O)CC(NC(=O)c1cccc(Br)c1)c1ccc(NC2CCCCCCC2)c([N+](=O)[O-])c1 (stereo unspecified)	14	-2	5	-7	-12	/	/	/	/	/	/
NC(=O)c1cccc(-c2csc(C(O)c3ccccc3)n2)c1 (stereo unspecified)	7	/	-11	/	/	/	/	/	/	/	/
COc1cc(/C=C2/SC(=O)NC2=O)ccc1OC(=O)c1ccco1	-15	85*	3	82*	88*	/	58*	74*	24	61*	22
N#Cc1ccsc1NC(=O)COc1ccc(-c2nnco2)cc1	-37	71*	-1	70*	87*	15	-23	66*	93*	87*	22
Cc1cc(N2CCOCC2)nc2ccc(NC(=S)N3CCCCC3C)cc12 (stereo unspecified)	-368	13	2	29	55*	15	4	6	7	1	3
Oc1ccc(-c2nc3ccccc3s2)cc1	-437	99*	62*	96*	98*	32	99*	99*	102*	95*	95*
O=C(Cc1ccccc1)Nc1ccc(N2CCCCC2)cc1	18	64*	40	54*	39	25	-4	44	77*	73*	0
Cn1cc(-c2nnc(-c3ccccc3)o2)c2ccccc21	-339	68*	40	47	-36	47	15	12	15	18	6
Cn1cccc1/C=N/NC(=O)c1cc2ccccc2cc1O	-207	48	4	49	59*	/	56*	54*	84*	68*	2
Cc1ccc(NC(=O)CSc2ccccc2)cc1S(=O)(=O)N1CCOCC1	-28	-2	-15	13	-1	/	/	/	/	/	/
COCCn1c(C)cc(C(=O)CN2C(=O)C(=O)N(CCC3=CCCCC3)C2=O)c1C	9	/	6	/	/	/	/	/	/	/	/
Clc1ccc(-n2nnc(-c3cccnc3Cl)n2)cc1Cl	4	57*	17	4	21	21	-12	-4	14	9	0
SMILES	SENP8 block-1	SENP7 inh	C8 TRAIL sens	SENP8 block-2	SENP6 block	PPC-1+TRAIL kill	SENP8 confirm	SENP6 conf	SENP7 conf	Casp3 select	SENP luc ctr
O=C1CC(c2ccccc2)Oc2cc(O)cc(O)c21 (stereo unspecified)	2	17	0	36	26	22	/	/	/	/	/
O=C(CC1NC(=O)NC1=O)Nc1ccccc1 (stereo unspecified)	22	10	-15	4	2	36	/	/	/	/	/
O=C(OCC1COc2ccccc2O1)c1c(F)cccc1F (stereo unspecified)	10	83*	26	-7	-2	-13	2	2	1	0	10
COc1cccc2c1-c1c(O)cccc1C2=O	12	-1	-6	6	4	/	/	/	/	/	/
O=[N+]([O-])c1nccn1CCCCCCN1CCOCC1	11	/	-15	/	/	/	/	/	/	/	/
CCCN1CCN(CCCNC(=S)Nc2ccc3nc(N4CCN(CC)CC4)cc(C)c3c2)CC1	-327	-9	-8	-6	89*	6	-7	-7	0	0	-10
Nc1c(N(CCC2=CCCCC2)C(=O)C2CC2)c(=O)[nH]c(=O)n1Cc1ccccc1	2	-6	-2	-1	0	/	/	/	/	/	/
Cc1cc(=O)[nH]c(SCC(=O)N2CCCCC2)n1	12	5	-10	-8	1	/	/	/	/	/	/
O=C(NNC(=O)c1cc2ccccc2cc1O)c1cccs1	-17	87*	6	95*	93*	/	97*	98*	102*	97*	91*
CCc1nc2c(OCc3ccccc3C(=O)OC)cccn2c1N(C)C(=O)c1cccc(OC)c1	12	/	8	/	/	/	/	/	/	/	/
COc1ccc2cc(-c3ccon3)ccc2c1	-76	8	12	-4	13	/	/	/	/	/	/
CC(C)(C)NC(=O)CN(C(=O)CSc1nnc(COc2ccccc2)o1)c1cccc(F)c1	12	52*	7	2	-5	7	0	-1	-3	-4	-4
